Screening data (PubChem)
This is a sample that favours compounds with a hit; in the whole collection about 3.6% have one here.
Pf apPOL block – Pf-apPOL inhibitors, biochemical, fluorescence. Recombinant Pf-apPOL, molecular beacon fluorescence, 1.5 h. 210,000 tested, 0.25% active. inhibition, % at 10 µM
mHTT CaM bind – mutant huntingtin-calmodulin interaction inhibitors – biochemical, AlphaScreen, primary screen. AlphaScreen His-mHTT/GST-CaM binding, luminescence. 190,000 tested, 3.6% active. inhibition, % at 15 µM. AID 1671202, 2021. P42858
A number is an active result; – = inactive; · = no result given. Rule as the data show it: active = inhibition above about 50%; inactive = the rest.

SMILES	Pf apPOL block	mHTT CaM bind
Cc1cccc(C(=O)N2CCCN(Cc3nc(-c4ccc(Cl)cc4)no3)CC2)c1	–	–
Cc1ccc(C(Nc2ccccn2)c2ccc3cccnc3c2O)cc1 (centres undefined)	–	99.0
CN(C)CCCNC(=O)C1CCN(c2nc3ccc(-c4cncnc4)nc3s2)CC1	–	–
COc1ccc(C(=O)Nc2ccc3nn(-c4cccc(Cl)c4)nc3c2)cc1[N+](=O)[O-]	–	–
CCCCN(C)C(=O)c1sc(Nc2ccccn2)nc1C	–	–
COc1ccc(C2=NN(C(=O)CN3CCOCC3)C(c3ccc(C)cc3C)C2)cc1 (centres undefined)	–	–
COc1ccc2nc(N=Cc3nc(-c4ccc(Cl)cc4)oc3O)sc2c1	–	–
Cc1ccc(NC(=O)N2CCC(n3c(-c4ccoc4)nc4cccnc43)C2)cc1 (centres undefined)	–	–
COc1ccc(-c2oc(NC(=O)C(F)(F)F)c(C#N)c2-c2ccc(OC)cc2)cc1	–	63
CCOc1nccnc1NC1CCN(C(=O)c2ccoc2)CC1	–	–
Cc1ccc(-c2[nH]ncc2CN2CCC(C)(O)C(N3CCCC3)C2)cc1 (centres undefined)	–	–
CC1(C)OCC2(CO1)CN(C(=O)C=Cc1ccccc1)C2	–	–
COc1cccc(OC)c1OCCN1CCCCC1	–	–
O=C(Cn1c(-c2cncs2)nc2ccccc21)Nc1ccc2c(c1)OCCO2	–	–
COc1cccc(CN2CCc3c(cc(C(=O)Nc4ccccc4OC)n3C)C2)c1	–	88
NNc1nnc2c(n1)[nH]c1ccc(Br)cc12	–	67
CCc1ccc(C2=CC(c3cc(OC)ccc3OC)n3nnnc3N2)cc1 (centres undefined)	–	–
Oc1ccccc1N=Cc1ccc2cccc(O)c2n1	–	–
COc1ccc2cc3cc(C(=O)NCc4ccc(C)cc4)sc3nc2c1	–	–
Cc1ccc(NC=CC(=O)c2ccc(Cl)cc2)cc1	–	–
CN(C)c1ccc(CNC(=O)c2cc3c(=O)n(C)ccc3n2C)cc1	–	–
CCNC(=O)C1Cc2ccccc2N2CCN(c3cc(Cl)ccc3OC)CC12 (centres undefined)	–	–
COc1cccc(C2=NN(C(=O)CN3CCOCC3)C(c3ccccc3C)C2)c1 (centres undefined)	–	–
Cc1ccc(C)c(NC(=O)N2CCCC2c2cccc(F)c2)c1 (centres undefined)	–	–
O=[N+]([O-])c1ccc(NCCNS(=O)(=O)Cc2ccccc2)c(Cl)c1	–	–
SMILES	Pf apPOL block	mHTT CaM bind
c1cc(Nc2ncnc3sc4c(c23)CCC4)ccn1	–	–
COc1ccc(/C=C2\SC(=O)N(CC(=O)Nc3cc(C)on3)C2=O)cc1OC	–	–
O=c1[nH]c2ccc(N=Cc3cc([N+](=O)[O-])c(Cl)cc3Cl)cc2[nH]1	–	94
O=c1oc2c(Br)c(O)c(Br)cc2s1	–	–
Cc1cccc(NC(=O)C2CCN(c3cc(N4CCCC4)ncn3)CC2)c1	–	–
O=[N+]([O-])c1ccccc1NN=C1CCCC1	·	58
OCCSc1nnc(COc2ccc(Br)cc2)n1-c1ccccc1	–	57
Cc1ccc(CC(=O)N2CCCC2c2nc(-c3cccc(Cl)c3)no2)cc1 (centres undefined)	–	61
FC(F)Oc1ccccc1C1C=C(c2ccc(Cl)cc2)Nc2ncnn21 (centres undefined)	–	–
O=C(c1cc2sccc2n1Cc1ccccc1F)N1CCOCC1	–	–
CC1CN(C(=O)Nc2ccccc2Cl)c2ccccc2O1 (centres undefined)	–	–
COc1ccc(N2CC(c3nnc(NC(=O)Cc4cccc(F)c4)o3)CC2=O)cc1 (centres undefined)	–	–
COc1cccc(OC)c1NC(=O)O[C@H]1CCC12CCC(c1ccccc1)CC2 (some centres undefined)	–	–
O=C(NCC1CCN(c2cc(-c3ccccn3)[nH]n2)CC1)c1ccc2c(c1)OCO2	–	–
CSc1ccccc1NC(=O)C(=O)NCC(C)(O)c1ccc2c(c1)OCO2 (centres undefined)	–	–
COC(=O)c1ccc(NC(=O)N2CCCC2c2ccccc2Cl)cc1 (centres undefined)	–	–
O=C(Nc1nnc(SCc2c(F)cccc2Cl)s1)c1cc(-c2ccco2)on1	61	–
Cc1ccc2nc(Cc3ccccc3)c(NC(=O)C3CCCCC3)n2c1	–	53.9
CCCN1C(=O)Cc2cc(C(=O)N3CCN(c4ccccc4)CC3)ccc21	–	51
COCCn1cc2c3c(cccc31)CN(C(=O)c1ccccc1OC)CC2	–	52
O=C(Nc1ccc2nn(-c3ccccc3)nc2c1)c1ccc(Cl)c([N+](=O)[O-])c1	–	–
CCCCNC(=O)C1CCCN(S(=O)(=O)N2CCCC2)C1 (centres undefined)	–	–
CCN(CC)c1ccc(Nc2nc(-c3ccccn3)cs2)cc1	–	100
CN(C)c1ccc(NC(=O)c2cc3sc4ccccc4c3s2)cc1	–	–
O=C(NCC1CCN(C(=O)COc2ccccc2)CC1)c1ccccc1Br	–	–
SMILES	Pf apPOL block	mHTT CaM bind
OC[C@H]1O[C@@H](n2cnc3c(NC4CCCCC4)ncnc32)[C@H](O)[C@@H]1O	–	·
Cc1cc2c(=O)n(CC(=O)NCc3ccccn3)cnc2s1	–	–
Cc1ccc2c(Nc3ccc(C)c(C)c3)c(C(=O)N3CCSCC3)cnc2n1	–	–
Cc1ccc(-n2nc(C)c3sc(N4CCCN(C(=O)c5cccnc5)CC4)nc32)cc1	–	–
CC(C)OCCCNC(=O)Nc1c[nH]c2ccccc12	–	–
COc1ccc(C2CC(O)(c3ccccc3)Oc3c(C)ccc(C(C)C)c32)cc1 (centres undefined)	–	55
COc1ccc(C2Nc3c(OC)ccc(Cl)c3C3C=CCC32)cc1[N+](=O)[O-] (centres undefined)	–	62
CC1CCc2c(C(=O)NCCc3ccc(Cl)cc3)csc2C1 (centres undefined)	–	–
COCCN=C1Nc2ccccc2NC12CCCN(C(=O)Nc1ccc(OC)cc1)C2 (centres undefined)	–	99.8
O=c1c(C=NCCCO)c(CSc2ccc(Cl)cc2)[nH]n1-c1nc2ccccc2s1	–	56.0
CC1C(=O)CC2C(C)(C)CCCC2(C)C1(O)CCc1ccoc1 (centres undefined)	–	·
Cc1cc(NCc2ccc([N+](=O)[O-])cc2)ccc1Br	–	57.5
C=CCc1cccc(C=Nc2ccc(Br)cc2)c1O	–	–
CS(=O)(=O)N1CCN(c2ccc([N+](=O)[O-])c(NCc3ccccc3)c2)CC1	–	–
C=CCc1cccc(C=NNC(N)=S)c1O	55.5	94.4
COc1cc(/C=C2\NC(=O)NC2=O)cc(Br)c1O	–	–
NS(=O)(=O)c1ccc(NS(=O)(=O)c2ccc(NC(=O)Nc3ccccc3)cc2)cc1	–	96
O=C1C(c2cccnc2)N(CCCc2ccccc2)C(=O)CN1C1CCCCC1 (centres undefined)	–	–
Cc1c(C(=O)N2CCN(c3ccc(Cl)cc3[N+](=O)[O-])CC2)oc2ccccc12	–	61
Cc1cccc(NC(c2cccc([N+](=O)[O-])c2)c2ccc3ccc(C)nc3c2O)n1 (centres undefined)	–	70
COc1cccc(C2CC(c3ccc(Cl)cc3)=NC(C(C)C)N2)c1O (centres undefined)	–	–
O=C(NCc1ccccc1)N1CCC(n2c(-c3ccco3)nc3cccnc32)C1 (centres undefined)	–	–
CCn1ccc2oc(C)c(C(=O)N3CCN(c4ccc(Cl)cc4)CC3)c2c1=O	–	–
